Data on eight compounds can be found in PubChem BioAssay (Tox21).

SMILES strings stand for the structures. A number with no mark means an inactive call. Inconclusive results are not listed. Active and inactive are the calls of the source. Unless noted, the call rests on the fitted dose curve; in most records, active means well fitted curve in the direction sought with a large enough effect in the repeat runs; inconclusive means weak or mixed curves; inactive means no such curve, though single readings can be large; an effect the other way counts as inactive or inconclusive.

The target of test [1] is Nuclear receptor subfamily 1 group I member 3 (Homo sapiens) (UniProt Q14994). Description: qHTS assay to identify small molecule agonists of the constitutive androstane receptor (CAR) signaling pathway (AID 1224839). Further: nearly all actives have a fitted effect of over 15% in size. Further: potency means the concentration at half of the fitted maximal effect.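 On activation: HepG2 cells stably carrying human CAR and a CYP2B6 luciferase reporter; series mostly up to about 92 µM.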 The essentials:
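HepG2-CYP2B6-hCAR cells, 2500/well, 4 h pre-incubation; compounds 15 conc.; PK11195 0.75 uM final; 24 h, 37 C/5% CO2; ONE-Glo luciferase read.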
On the technique in general: qHTS replaces the single test concentration by a dilution series.

A short description of test [2]: qHTS assay to identify small molecule antagonists of the estrogen related receptor signaling pathway with the pleiotropic PPARgamma coactivator (PGC) from Tox21 10K library - cell viability counter screen (AID 1224840; active means well fitted cell-killing curve with a large enough effect in the repeat runs, not every such curve was filed as active; further: nearly all actives have a fitted effect of over 40% in size). The essentials:
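Multiplexed viability counter screen in the PGC/ERR cell line: cells treated with DMSO-dissolved compounds for 17.5 hours at 37 C, then viability measured as CellTiter-Fluor fluorescence.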

A short description of test [3]: qHTS assay to identify small molecule agonists of the hypoxia (HIF-1) signaling pathway - cell viability counter screen (AID 1224844; calls by dose curve; further: nearly all actives have a fitted effect of over 50% in size). An outline of the steps: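 Cytotoxicity was measured in parallel with the HRE-driven beta-lactamase readout: after 17 hrs of compound exposure at 37C, HRE-bla ME-180 cells received CellTiter-Glo and luminescence was recorded 30 min later.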

Test [4] is described as follows: qHTS assay to identify small molecule agonists of H2AX (AID 1224845; active means well fitted activation curve with a large enough effect in the signal ratio in the repeat runs, not every such curve was filed as active; the % refers to the signal ratio). An outline of the steps: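 Wild-type CHO-K1 cells plated overnight, then exposed 3 hr at 37C to compounds at 15 concentrations (0.76% DMSO). Lysed, then HTRF anti-pH2AX(S139)-cryptate/anti-H2AX-d2 detection after 24 hr at room temperature; emissions 665 and 620 nm.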
Test [5] is described as follows: qHTS assay to identify small molecule agonists of the hypoxia (HIF-1) signaling pathway (AID 1224846; active means well fitted activation curve with a large enough effect in the signal ratio in the repeat runs, not every such curve was filed as active; the % refers to the signal ratio). The essentials:
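Compounds from the Tox21 10K library, dissolved in DMSO, are tested for induction of a hypoxia response element–controlled beta-lactamase reporter in ME-180 cells. Exposure lasts 17 hrs at 37C after a 5 hr settling period, followed by CCF4-AM FRET substrate.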

The nature of test [6]: qHTS RealTime-Glo MT Cell Viability Assay in HepG2 cells - 24 hour (AID 1224867). Further: nearly all actives have a fitted effect of over 50% in size. The essentials: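 HepG2 cells (600/well) were dispensed with RealTime-Glo reagents, incubated 5 h at 37 °C, then treated with compounds in DMSO for up to 40 h. Nonlytic NanoLuc luminescence reflecting viable cells was read at each stated time point.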
The nature of test [7]: qHTS RealTime-Glo MT Cell Viability Assay in HEK293 cells - 32 hour (AID 1224868). Further: top concentration of the series differs between compounds; nearly all actives have a fitted effect of over 50% in size. An outline of the steps:
(§1)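 HEK293 cells seeded with NanoLuc/prosubstrate reagent, rested 5 h at 37 C, then dosed and kept at 37 C up to 40 h. Nonlytic real-time luminescence from viable cells read at 0, 8, 16, 24, 32 and 40 h.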

Test [8] is described as follows: A CellTox Green Cytotoxicity Assay to monitor cytotoxicity in HEK293 cells - 0 hour (AID 1224869). Further: nearly all actives have a fitted effect of over 50% in size. The essentials:
(§2)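 Cells (HEK293, 600/well) and dye reagent are dispensed together. After 5 h at 37 C, 23 nL compound is pinned in. Plates stay at 37 C for 40 h with fluorescence read at 0h, 8h, 16h, 24h, 32h and 40h.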

Test [9] is described as follows: qHTS RealTime-Glo MT Cell Viability Assay in HepG2 cells - 40 hour (AID 1224870). Further: nearly all actives have a fitted effect of over 50% in size. An outline of the steps:
(§3)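 HepG2 cells mixed with RealTime-Glo MT reagents (NanoLuc plus cell-permeant prosubstrate) were seeded at 600 cells/well, incubated 5 h at 37 C/5% CO2, then pinned with compounds in DMSO; nonlytic luminescence tracked viability during 40 h treatment.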

A short description of test [10]: A CellTox Green Cytotoxicity Assay to monitor cytotoxicity in HEK293 cells - 40 hour (AID 1224871). Further: nearly all actives have a fitted effect of over 45% in size. An outline of the steps:
as §2

Test [11] is described as follows: qHTS RealTime-Glo MT Cell Viability Assay in HEK293 cells - 16 hour (AID 1224872). An outline of the steps: as §1
Test [12] can be described thus: qHTS RealTime-Glo MT Cell Viability Assay in HepG2 cells - 8 hour (AID 1224873). Further: nearly all actives have a fitted effect of over 55% in size. The essentials:
as §3

A short description of test [13]: qHTS RealTime-Glo MT Cell Viability Assay in HEK293 cells - 40 hour (AID 1224874). Further: nearly all actives have a fitted effect of over 50% in size. The settings on record: RealTime-Glo luminescence; max response: stronger effect = lower value. An outline of the steps: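 Real-time viability in HEK293: signal arises when living cells convert a prosubstrate for NanoLuc in the medium, so luminescence tracks viable cell number. Compound (23 nL, DMSO) added 5 h post-seeding; kinetic reads at 0–40 h, 37 C.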

Test [14] is described as follows: A CellTox Green Cytotoxicity Assay to monitor cytotoxicity in HEK293 cells - 24 hour (AID 1224875). Further: series mostly up to about 77 µM; nearly all actives have a fitted effect of over 45% in size. An outline of the steps: as §2
Test [15] is described as follows: qHTS assay to identify small molecule antagonists of the estrogen related receptor signaling pathway with the pleiotropic PPARgamma coactivator (PGC) from Tox21 10K library (AID 1224841; call rule not given here; further: potency means the concentration at half of the fitted maximal effect). The essentials:
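Steps: plate 2,000 PGC/ERR cells per well; incubate 6 h at 37 C with 5% CO2; transfer compounds from DMSO stocks by pin tool; incubate 18 h at 37 C; add One-Glo; measure luminescence 30 min later.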

A short description of test [16]: qHTS assay to identify small molecule agonists of the estrogen related receptor signaling pathway with the pleiotropic PPARgamma coactivator (PGC) from Tox21 10K library (AID 1224842). Further: nearly all actives have a fitted effect of over 15% in size. An outline of the steps:
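PGC/ERR reporter cells (NTP line) were seeded 2,000 per well, rested 6 h at 37 C/5% CO2, then pin-dosed with compounds in DMSO for 18 h at 37 C; luciferase read by One-Glo luminescence after 30 min at room temperature.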

Test [17] addresses Thyrotropin receptor (Homo sapiens) (UniProt P16473). Description: qHTS assay to identify small molecule agonists of the thyroid stimulating hormone receptor (TSHR) signaling pathway (AID 1224843; calls by dose curve; further: nearly all actives have a fitted effect of over 45% in size). An outline of the steps:
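Compounds are titrated over 15 concentrations, in triplicate, onto TSHR-HEK293 cells seeded at 800/well. Plates sit 30 min at room temperature before cAMP-d2 and anti-cAMP cryptate are added; signal is read after a further hour.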

The nature of test [18]: qHTS assay to identify small molecule agonists of H2AX - cell viability counter screen (AID 1224847; calls by dose curve; further: top concentration of the series differs between compounds; nearly all actives have a fitted effect of over 30% in size). An outline of the steps:
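Cells plated first: CHO-K1, 1000 per well in 10% FBS medium, incubated overnight at 37C. Then 15-point compound titration added (final DMSO 0.76%) for 3 hr. Finally CellTiter-Glo added and luminescence read.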

Test [19] can be described thus: qHTS assay to identify small molecule antagonists of the estrogen related receptor (ERR) signaling pathway from Tox21 library (AID 1224848). Further: nearly all actives have a fitted effect of over 50% in size. Further: potency means the concentration at half of the fitted maximal effect. An outline of the steps: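 First, 2,000 ERR cells per well were plated and held 6 h at 37 C/5% CO2. Next, compounds in DMSO were pinned in and left 18 h at 37 C. Finally, ONE-Glo was added and luminescence read after 30 min at room temperature.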

Test [20] is described as follows: qHTS assay to identify small molecule agonists of the estrogen related receptor (ERR) signaling pathway from Tox21 library (AID 1224849; calls by dose curve; further: nearly all actives have a fitted effect of over 15% in size). The essentials: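 Cells carrying the ERR reporter were plated and allowed to settle for 6 h, exposed to library compounds for 18 h at 37 C, then lysed with ONE-Glo and luminescence measured.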
On the % scale 0 is the no-effect control and ±100 the full control effect.

Chain of Thyrotropin receptor (Homo sapiens) (P16473 whole entry, looked up): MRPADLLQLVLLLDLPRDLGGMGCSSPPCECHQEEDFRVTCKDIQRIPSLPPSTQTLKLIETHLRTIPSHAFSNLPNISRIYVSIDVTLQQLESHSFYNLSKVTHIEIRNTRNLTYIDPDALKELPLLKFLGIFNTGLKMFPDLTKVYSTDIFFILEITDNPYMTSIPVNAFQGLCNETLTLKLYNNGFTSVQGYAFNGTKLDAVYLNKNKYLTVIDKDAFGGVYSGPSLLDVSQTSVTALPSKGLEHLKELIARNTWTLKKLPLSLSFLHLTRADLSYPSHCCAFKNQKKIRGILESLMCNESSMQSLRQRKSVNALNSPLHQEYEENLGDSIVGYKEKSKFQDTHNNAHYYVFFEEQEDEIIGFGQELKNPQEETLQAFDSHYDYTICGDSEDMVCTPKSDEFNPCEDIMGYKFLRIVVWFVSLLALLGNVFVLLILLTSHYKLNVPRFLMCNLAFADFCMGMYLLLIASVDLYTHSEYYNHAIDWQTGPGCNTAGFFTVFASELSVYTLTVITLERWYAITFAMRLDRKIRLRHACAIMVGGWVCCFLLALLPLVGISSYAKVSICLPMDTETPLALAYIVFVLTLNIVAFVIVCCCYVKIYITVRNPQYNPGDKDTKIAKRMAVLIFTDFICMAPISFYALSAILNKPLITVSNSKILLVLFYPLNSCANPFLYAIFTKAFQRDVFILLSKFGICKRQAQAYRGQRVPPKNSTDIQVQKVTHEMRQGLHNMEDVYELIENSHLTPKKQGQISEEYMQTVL
Chain of Nuclear receptor subfamily 1 group I member 3 (Homo sapiens) (Q14994 whole entry, looked up): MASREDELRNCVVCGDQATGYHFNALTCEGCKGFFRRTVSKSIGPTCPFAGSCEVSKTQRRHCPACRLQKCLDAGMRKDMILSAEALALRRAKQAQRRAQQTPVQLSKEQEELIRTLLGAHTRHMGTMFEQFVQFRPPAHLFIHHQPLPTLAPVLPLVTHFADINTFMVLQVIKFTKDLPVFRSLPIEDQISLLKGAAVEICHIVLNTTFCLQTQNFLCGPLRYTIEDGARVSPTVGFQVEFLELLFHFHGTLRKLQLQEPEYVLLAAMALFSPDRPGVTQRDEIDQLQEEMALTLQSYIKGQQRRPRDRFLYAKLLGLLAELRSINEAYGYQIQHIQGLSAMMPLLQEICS

For the compound `CCCCCCCCCCCCC1CO1` (stereo not drawn), the Potency result in test [1], in [7], in test [8], in [10], in [11] and in test [14] was “inactive” in each case. In addition, the compound was called inactive in test [2], in test [3], in test [4], in test [5], in test [6] and in [9]. Moreover, the outcome in [12] was inactive. Besides, in test [13], the max response was -5.34%.

For `COc1cc(C=O)ccc1OC(=O)C(C)C`, the outcome in test [2], in test [16], in [17], in [3], in test [4] and in [5] was inactive. Moreover, the outcome in test [20], in test [6], in test [9] and in test [12] was inactive. Further, the Potency result in test [15], in test [18], in [19], in [7], in test [8] and in test [10] was “inactive” each time. For the same compound, the Potency entry in [11] and in test [14] was “inactive” in each case. Besides, the max response in test [13] was -2%.

Consider `C=CCOc1c(Br)cc(C(C)(C)c2cc(Br)c(OCC=C)c(Br)c2)cc1Br`, for which the result in test [2], in test [16], in test [17], in [3], in test [4] and in [5] was inactive. The compound was classed as inactive in [20], in test [6], in test [9] and in test [12]. Moreover, the Potency in test [15] is 26.6 µM (active); in test [19], 29.9 µM (active). Moreover, the Potency result in [18], in test [7], in [8], in [10], in [11] and in [14] was “inactive” each time. Moreover, the max response in test [13] was 14.4%.

Regarding `O=C(Oc1ccccc1C(=O)O)c1ccccc1O`, the outcome in test [2], in test [16], in [17], in [3], in test [4] and in [5] was inactive. Moreover, the compound was called inactive in [20], in [6], in [9] and in test [12]. Moreover, the Potency entry in test [15], in [19], in test [7], in test [8], in test [10] and in test [11] was “inactive” each time. For the same compound, the Potency entry in [14] is “inactive”. Also, the max response in test [13] is 4.65%.

Take `CC1=NN(c2ccc(S(=O)(=O)O)cc2)C(=O)C1N=Nc1ccccc1` (stereo not drawn): the Potency entry in test [1], in [18], in [8], in test [10] and in test [14] was “inactive” in each case. For the same compound, the call in test [3], in test [5], in [6], in [9] and in test [12] was inactive.

For the compound `CCNC(=O)/C=C/c1cccc(Br)c1`, the Potency in test [1] is 26.6 µM (active). Moreover, the call in [17], in [3], in [4], in [5], in test [6] and in test [9] was inactive. Further, in test [12], the compound was classed as inactive. Also, the Potency entry in test [18], in test [7], in [8], in [10], in test [11] and in test [14] was “inactive” throughout. The max response in [13] is 1.9%.

With `OC[C@@H](O)[C@H](O)[C@@H](O)[C@@H](O)CO`, the call in test [2], in [16], in test [17], in test [3], in test [4] and in [5] was inactive. The compound was called inactive in test [20], in test [6], in [9] and in test [12]. For the same compound, the Potency result in [15], in [18], in test [19], in [7], in [8] and in [10] was “inactive” throughout. For the same compound, the Potency result in test [11] and in test [14] was “inactive” throughout. Further, in test [13], the max response is 0.901%.

On to `CC(C)COC(=O)CC(C(=O)OCC(C)C)S(=O)(=O)O` (stereo not drawn), for which the Potency result in test [1], in [7], in test [8], in [10], in test [11] and in [14] was “inactive” each time. For the same compound, the outcome in test [2], in test [3], in test [4], in test [5], in test [6] and in test [9] was inactive. The result in test [12] was inactive. Moreover, the max response in test [13] was -3.15%.
